# Data published in PubChem BioAssay (NCI).
# About 79,000 compounds went through this panel and 15% of them were active in at least one assay; those are over-represented in the sample as a whole. A number with no mark means an inactive call. Active and inactive are the calls of the source. Rule as the data show it: active = growth inhibition above about 70%; inactive = the rest.
# Experiment: NCI Yeast Anticancer Drug Screen. Data for the cln2 rad14 strain (AID 165);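 also: 0% = growth equal to vehicle treated cultures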
# Conditions: S. cerevisiae cln2 rad14 strain, at 50.0 µM (retest, dose inferred, filed as 5.0), active compounds read high
# Procedure, shortened: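 The screen exposed genetically defined yeast (cln2 rad14) to test compounds and scored growth inhibition relative to vehicle-treated controls.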
row,SMILES,growth inhibition
1,CC(=O)OCC1OC(n2c(O)c(N=NC(N)=S)c3ccc([N+](=O)[O-])cc32)C(OC(C)=O)C1OC(C)=O (stereo unspecified),23%
2,CC1(c2cccs2)C(C#N)(C#N)C1(C#N)C#N,30%
3,O=C1C=CC(=O)N1C12CC3CC(CC(C3)C1)C2,99% (active)
4,C(=C/c1cnnc2ccccc12)/c1ccccn1,42%
5,COc1ccc2c(c1)C1(C)CCCC(C)(C(=O)O)C1CC2 (stereo unspecified),99% (active)
6,CCN(CC)c1ccc(N=Nc2ccc(Br)cn2)c(O)c1,46%
7,O=[N+]([O-])c1cc(NC(=S)SCc2ccccc2)ccc1Cl,97% (active)
8,C(=C/c1ccnc2ccccc12)/c1cccs1,57%
9,O=P1(O)c2ccccc2CS(=O)(=O)Cc2ccccc21,29%
10,CN1C(Cl)=NS(=O)(=O)c2ccccc21,20%
11,O=C1C=CC(=O)N1c1ccc(Cl)cc1,101% (active)
12,CC(C)CC(C(=O)SCC(C)N1CCCC1)c1ccccc1 (stereo unspecified),43%
13,CC(C)OC(=O)c1ccc(CCC2=CC(=O)C=CC2=O)cc1,91% (active)
14,Cc1ccnc2[nH]c3ccccc3c(=O)c12,96% (active)
15,COc1cc(/C=C/C(=O)c2ccc(O)c(OC)c2)ccc1O,27%
16,CC12C=CC(=O)C=C1CCC1C3CCC(O)(C(=O)CO)C3(C)CC(O)C12F (stereo unspecified),35%
17,O=Cc1ccc2c(c1)CC1(C2)Cc2ccc3c(c2C1)CCC3 (stereo unspecified),41%
18,C[N+](C)(C)CC(=O)N/N=C(\C(=O)NC1=C(Cl)C(=O)c2ccccc2C1=O)C(C#N)c1nc(-c2ccc([N+](=O)[O-])cc2)cs1 (stereo unspecified),91% (active)
19,NC(=O)CC1CCC(c2ccccc2)CC1 (stereo unspecified),-8%
20,O=C(CC(C[N+](=O)[O-])c1ccc2c(c1)OCO2)c1ccccc1 (stereo unspecified),16%
21,CC(=O)OCCCCCCCCCCCCCCO,98% (active)
22,CCOC(=O)c1sc(N/N=C2\NC(=O)/C(=C/c3ccc([N+](=O)[O-])cc3)S2)nc1C,87% (active)
23,O=C1OC(c2ccc3c(c2)OCO3)Sc2ccccc21 (stereo unspecified),4%

# Same assay, conditions: S. cerevisiae cln2 rad14 strain, at 50.0 µM, active compounds read high
row,SMILES,growth inhibition
1,Oc1ccc2oc3ccccc3c2c1,75.5% (active)
2,O=C(O)Cc1cc(I)c(Oc2ccc(O)c(I)c2)c(I)c1,89.3% (active)
3,O=C(O)/C(=C\c1ccc(Cl)cc1)c1ccc(C(F)(F)F)cc1[N+](=O)[O-],97.6% (active)
4,Fc1ccc(NC(=S)SCc2ccccc2)cc1,28.9%
5,CN(C)c1ccccc1CC(c1c[nH]c2ccccc12)c1c[nH]c2ccccc12,86.2% (active)
6,O=C(c1ccccc1)N1CCN(c2cccc(Cl)c2)CC1,-26.1%
7,[C-]#[N+]C(C)(c1ccccc1)c1ccccc1,90.1% (active)
8,Nc1ccccc1[S][Sn]([c]1ccccc1)([c]1ccccc1)[c]1ccccc1,98% (active)
9,O=C1C(Cl)=C(Cl)C(=O)c2cc(Cl)c(Cl)cc21,88.2% (active)
10,CCCCCCCNC1CCCc2cc(OC)ccc21 (stereo unspecified),72.5% (active)
11,NCCc1ccc2oc3cc(=O)c4ccccc4c-3nc2c1,28.7%
12,C/C=C/c1cc2c(cc1O)CC[C@@H]1[C@@H]2CC[C@]2(C)[C@@H](O)CC[C@@H]12,92.7% (active)
13,c1ccc(SSc2ccccn2)nc1,99.5% (active)
14,COC1=C2C[C@@H](C)C[C@@H](OC)[C@@H](O)[C@H](C)/C=C(\C)[C@@H](OC(N)=O)[C@H](OC)/C=C\C=C(/C)C(=O)NC(=CC1=O)C2=O,84.8% (active)
15,NCc1ccccc1-c1c2nc(c(-c3ccccc3CN)c3ccc([nH]3)c(-c3ccccc3CN)c3nc(c(-c4ccccc4CN)c4ccc1[nH]4)C=C3)C=C2,78.8% (active)
16,Cc1cc(C)n2nc(N)c(C#N)c2c1C#N,11.7%
17,CC(=O)OCC1OC(n2c(O)c(N=NC(N)=S)c3ccc([N+](=O)[O-])cc32)C(OC(C)=O)C1OC(C)=O (stereo unspecified),-1.15%
18,CC1(c2cccs2)C(C#N)(C#N)C1(C#N)C#N,98.4% (active)
19,O=C1C=CC(=O)N1C12CC3CC(CC(C3)C1)C2,91.5% (active)
20,C(=C/c1cnnc2ccccc12)/c1ccccn1,45.8%
21,COc1ccc2c(c1)C1(C)CCCC(C)(C(=O)O)C1CC2 (stereo unspecified),96.8% (active)
22,CCN(CC)c1ccc(N=Nc2ccc(Br)cn2)c(O)c1,94.7% (active)
23,O=[N+]([O-])c1cc(NC(=S)SCc2ccccc2)ccc1Cl,99.1% (active)
